Bioassay records from PubChem BioAssay.
In the library only some 1.3% were active in any assay of this set; here they are far more common.
AMA1-RON2 inh = disrupts binding of P. falciparum AMA1 to RON2. AlphaScreen AMA1-biotinylated RON2 peptide binding. Potency, µM (titrated, usually from 58.2 µM), for inactives: at the top dose activity change, negative = inhibition, usual class: inhibitors. actives 0.2% (n = 360,000). AID 720542;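 note: 0% = vehicle wells and -100% = peptide control; nearly all actives have a fitted effect of over 45% in size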
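AMA1 (3D7) with his tag at 25 nM final met compounds first, then biotinylated RON2 peptide at 25 nM; detection used donor plus acceptor beads, 10 µg/mL apiece, read by AlphaScreen after 30 min at room temperature.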
LmPK inh = inhibitors of Leishmania mexicana pyruvate kinase; Q27686; purified LmPK, Kinase-Glo ATP luminescence, 1 h; Potency, µM (top dose mostly 57.5 µM), for the others: at the top dose activity change, negative = inhibition, usual class: inhibitors; actives 0.37% (n = 290,000); AID 1721
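Pyruvate kinase activity monitored as ATP production (luciferase luminescence). Conditions: 0.1 nM enzyme, 0.5 mM PEP, 0.1 mM ADP, 1 h, RT; normalized against uninhibited and no-enzyme wells.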
FBPA Giardia inh = Giardia lamblia aldolase inhibition | Potency, µM (highest dose often 59.6 µM), without a hit: at the highest dose activity, negative = inhibition, actives largely listed as inhibitors | AID 2451 | A8B2U2 | actives 0.71% (n = 290,000) | purified Giardia FBPA; note: nearly all actives have a fitted effect of over 55% in size
Target sequence (A8B2U2 whole entry, looked up): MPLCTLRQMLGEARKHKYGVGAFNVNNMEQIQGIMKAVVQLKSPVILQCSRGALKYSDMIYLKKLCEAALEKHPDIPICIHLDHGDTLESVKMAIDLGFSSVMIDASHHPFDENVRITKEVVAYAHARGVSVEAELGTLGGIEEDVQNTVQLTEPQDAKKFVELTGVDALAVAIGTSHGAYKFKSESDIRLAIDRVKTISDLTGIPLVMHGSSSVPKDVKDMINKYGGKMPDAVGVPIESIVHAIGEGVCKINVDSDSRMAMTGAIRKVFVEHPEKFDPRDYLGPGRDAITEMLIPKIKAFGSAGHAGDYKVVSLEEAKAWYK
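Giardia FBPA (40 nM reagent) was preincubated 10 min at RT with compound (up to 57.5 uM final), then substrate plus GAPDH/TPI/NAD/arsenate coupling system with diaphorase/resazurin was added; resorufin fluorescence (525/598 nm) was read after 20 min.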
AmpC no deterg = AmpC beta-lactamase inhibition without detergent. Potency, µM (titrated, usually from 57.1 µM), for the others: at the highest dose activity change, negative = inhibition, hits mostly inhibitors. AmpC nitrocefin hydrolysis, absorbance 480 nm, 0.0001% Triton. actives 0.52% (n = 330,000);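 note: plate controls were no compound for no effect and no enzyme for full effect; nearly all actives have a fitted effect of over 20% in size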
Target sequence (P00811 whole entry, looked up): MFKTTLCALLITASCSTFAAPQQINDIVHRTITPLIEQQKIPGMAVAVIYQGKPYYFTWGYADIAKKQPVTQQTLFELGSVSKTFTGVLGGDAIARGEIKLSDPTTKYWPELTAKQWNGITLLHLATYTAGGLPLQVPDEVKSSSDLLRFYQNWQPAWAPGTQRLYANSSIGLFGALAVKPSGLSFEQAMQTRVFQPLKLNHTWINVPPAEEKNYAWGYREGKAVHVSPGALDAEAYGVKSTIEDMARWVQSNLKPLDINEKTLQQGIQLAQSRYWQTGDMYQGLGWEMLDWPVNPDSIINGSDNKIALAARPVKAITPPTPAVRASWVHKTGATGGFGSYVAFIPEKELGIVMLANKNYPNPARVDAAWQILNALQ
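AmpC (5.3 nM in the dispensed reagent) in 20 mM phosphate pH 7.0 with 0.01% (detergent screen) or 0.0001% Triton X-100 was preincubated with compounds for 15 min at room temperature. Nitrocefin was then added from an 800 uM solution, and hydrolysis was followed at 480 nm.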
AmpC detergent = inhibitors of E. coli AmpC beta-lactamase with detergent; P00811; AmpC hydrolysis of nitrocefin, absorbance 480 nm, 0.01% Triton; Potency, µM (series often up to 114 µM), without a hit: at the highest dose activity change, negative = inhibition, usual class: inhibitors; actives 0.041% (n = 370,000); AID 485294;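 note: 0% = no-compound wells and -100% = no-enzyme wells; nearly all actives have a fitted effect of over 25% in size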
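AmpC (5.3 nM in the dispensed reagent) in 20 mM phosphate pH 7.0 with 0.01% (detergent screen) or 0.0001% Triton X-100 was preincubated with compounds for 15 min at room temperature. Nitrocefin was then added from an 800 uM solution, and hydrolysis was followed at 480 nm.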
* marks the source's active call; other numbers are inactive results; ? = inconclusive; · = not tested or not shown. Calls come from the whole dose curve; as a rule, active = well fitted curve in the direction sought with a large enough effect; inconclusive = small, poorly fitted or top-dose-only effect, or another doubt; inactive = no such curve, though single readings can be large; an effect the other way counts as inactive or inconclusive. Unless noted, % is set by controls: 0 for no effect and ±100 for the full control effect; potency is the fitted concentration of half-maximal effect.

SMILES	AMA1-RON2 inh	LmPK inh	FBPA Giardia inh	AmpC no deterg	AmpC detergent
Cc1ccc(C(=O)Nc2nc3c(s2)CCCC3)o1	1.8%	25.1µM*	-12.2%	-23.8%	2.3%
O=C(Nc1ccc(F)cc1)c1nc[nH]c1C(=O)Nc1ccccc1[N+](=O)[O-]	17.3%	1.4%	0.6%	2.2%	?
O=C(Nc1nc2ccc(F)cc2s1)c1ccccn1	5.7%	17.8µM*	?	-13.1%	3.4%
Cc1ccc(SCC(CC(C)C)N2CCN(C)CCC2=O)cc1 (configuration not stated)	·	·	3.5%	·	·
Cc1ccc(S(=O)(=O)NC(=O)Nc2nnc(C)s2)cc1	-8.1%	2.6%	3.8%	0.398µM*	1.9%
CC1CC(C)CN(c2ccc(C(=O)NCc3ccc4c(c3)OCO4)cc2[N+](=O)[O-])C1 (configuration not stated)	?	1.5%	-10.3%	3.16µM*	-3.6%
S=C1NC2=C(CCC/C2=C\c2ccccc2)C(c2ccccc2)N1 (configuration not stated)	-5.9%	-4.1%	0.8%	11.2µM*	-12.3%
Nc1nc(SCC(=O)Nc2cccc(C(F)(F)F)c2)n[nH]1	·	·	·	·	-8.2%
CCOc1ccc(Oc2ccc(S(=O)(=O)N3CCOCC3)cc2N)cc1	-6.9%	0.0%	-0.5%	11.1%	-10.1%
Cc1nc(Nc2nc3ccccc3o2)nc(C)c1C	22.0%	17.8µM*	-5.9%	-2.4%	4.1%
N#Cc1c(-c2ccccc2)cc(-c2ccco2)c(C#N)c1N	·	-6.6%	?	14.1µM*	-4.6%
O=C1/C(=C/c2cccs2)CCC/C1=C\c1cccs1	11.2µM*	-11.8%	·	-25.4%	-0.6%
COc1ccc(C2=C(C)C(=NCCCN3CCN(c4cc(C)ccc4C)CC3)NS2(=O)=O)cc1	·	·	·	·	-7.8%
COCCn1c(C)c(C)c(S(=O)(=O)c2ccccc2)c1N	-9.6%	4.2%	-27.5%	6.1%	1.8%
Nc1nc(SCc2cccnc2)c2ncn(C3OC(CO)C(O)C3O)c2n1 (configuration not stated)	-15.3%	·	·	·	·
OCCNc1nc(Cl)nc(NCc2ccco2)n1	-6.4%	-7.3%	-1.2%	-7.1%	-5.3%
Cc1nn(CCc2n[nH]c(=S)n2C)c(C)c1Br	-4.5%	-19.5%	-22.5%	-13.8%	-0.3%
Cc1cc(=O)oc2c(O)c(O)ccc12	101.8%	·	7.06µM*	·	·
CCc1nnc(N/N=C/c2ccc(-c3ccc([N+](=O)[O-])cc3)o2)n1N	74.5%	-0.3%	4.46µM*	-8.3%	0.6%
Cc1ccc(N=Nc2cc(C)ccc2N)cc1	31.6µM*	14.1µM*	-1.4%	-42.9%	-6.1%
Cc1cc(-c2ccc(N=Nc3ccc4c(S(=O)(=O)O)cc(S(=O)(=O)O)c(N)c4c3O)c(C)c2)ccc1N=Nc1ccc2c(S(=O)(=O)O)cc(S(=O)(=O)O)c(N)c2c1O	·	·	22.3µM*	·	·
Cc1ccc(NC(=O)CSc2cn(CC(=O)N3CCCC3)c3ccccc23)cc1Cl	·	·	·	·	10.8%
COCCNC(=O)c1cc(-c2cccs2)on1	-2.2%	0.4%	0.7%	6.31µM*	?
S=c1[nH]c(-c2ccccc2)cn1/N=C/c1ccccc1Br	20.5%	-5.0%	2.1%	-44.0%	0.0%
Cc1cc(C)nc(N/N=C/c2ccccc2OCc2ccc(Br)cc2)n1	12.3%	3.9%	-8.7%	17.8µM*	-12.4%
SMILES	AMA1-RON2 inh	LmPK inh	FBPA Giardia inh	AmpC no deterg	AmpC detergent
OCCC1CN(Cc2ccccc2O)CCN1CCCc1ccccc1 (configuration not stated)	-1.9%	0.8%	1.9%	10.6%	-8.9%
O=c1[nH]c2c(s1)C(c1cccnc1)C1C3CCC(C3)C1S2 (configuration not stated)	-4.0%	5.7%	7.9%	-28.2%	-3.9%
CCN(CC)CCCn1c(=S)[nH]c2ccc(Cl)cc2c1=O	2.9%	0.1%	-0.9%	0.282µM*	0.9%
COc1cccc(S(=O)(=O)N(C)C[C@@H]2OCc3cnnn3CCCC(=O)N([C@@H](C)CO)C[C@H]2C)c1	12.9%	·	·	·	·
CCc1c(C)nc(SCC(=O)Nc2nc(-c3ccc(OC)cc3)cs2)[nH]c1=O	7.3%	3.5%	6.2%	14.1µM*	5.6%
CSc1ccc(N=Nc2c(C)[nH]n(C)c2=O)cc1	14.1µM*	-23.6%	-29.2%	49.5%	-12.3%
Cc1ccc(OCC(=O)Nc2ccc(S(=O)(=O)Nc3ccccn3)cc2)cc1C	5.5%	12.1%	8.6%	-22.7%	0.5%
CCCCC(=O)Nc1nc2c(s1)COc1ccccc1-2	-4.1%	-2.8%	2.0%	-0.9%	-13.1%
CC(C)(C)C(=O)Nc1nc2c(s1)COc1ccccc1-2	4.2%	3.5%	-9.6%	0.708µM*	?
Cc1ccc(NC(=O)Nc2ccccc2C(N)=O)cc1	-6.9%	15.8µM*	-2.2%	-17.8%	0.1%
CCN1/C(=C/C(C)=C/c2sc3ccccc3[n+]2CC)Sc2ccccc21	28.2µM*	-14.0%	-7.7%	13.7%	1.2%
Cc1ccccc1Cn1c2ccccc2c2cnn(CC(=O)NCCCc3ccccc3)c(=O)c21	·	·	·	·	19.6%
CNNC	·	·	11.2µM*	·	·
COc1cc(C2C(C(C)=O)=C(O)C(=O)N2CCN2CCOCC2)ccc1O (configuration not stated)	1.5%	-13.9%	-16.0%	-21.6%	-11.7%
Oc1c(/C=C/C=C/C=Nc2ccccc2)sc(=S)n1Cc1ccccc1	-7.2%	-18.9%	-21.1%	12.6µM*	-1.6%
N#C/C(=C/c1ccc(N2CCCCC2)cc1)c1cccc(F)c1	15.8µM*	-10.2%	-4.0%	-20.3%	?
CCN(CC)C(=O)C1=C(C)N(Cc2ccc(OC)cc2)C(=O)C(CC(=O)NCCCN(C)C)C1 (configuration not stated)	2.8%	·	·	·	·
NC(=O)C1CCN(Cc2nc3ccccc3c(=O)[nH]2)CC1	29.4%	-9.6%	-20.1%	-18.7%	0.5%
CCOc1ccc2cc(S(=O)(=O)N3CCOCC3)ccc2c1	-4.7%	2.3%	1.7%	0.398µM*	-1.8%
Cc1oc(-c2ccc3c(c2)OCCO3)cc1C(=O)O	-0.6%	14.1µM*	3.9%	-2.6%	-12.6%
CCSc1ccc(-c2ccc(C)cc2)nn1	-8.1%	-6.1%	-13.6%	-12.2%	?
CNC(=O)COc1coc(CN2CCN(c3ccc(OC)cc3)CC2)cc1=O	0.9%	-14.1%	·	-8.5%	-3.6%
O=C(Nc1ccc(F)cc1)c1nc[nH]c1C(=O)O	14.1µM*	-0.1%	1.7%	-8.8%	-9.0%
Cc1ccc(Nc2nc3ccccc3c3nncn23)cc1C	·	·	·	·	-4.1%
N#Cc1ccc(Oc2cccc3cccnc23)c([N+](=O)[O-])c1	6.6%	-0.8%	-28.4%	-6.8%	?
O=C(CSc1n[nH]c(=O)[nH]c1=O)Nc1ccc2c(c1)C(=O)c1ccccc1C2=O	-6.0%	-5.4%	-18.8%	-42.0%	?
O=C(O)COc1ccccc1-c1nc(-c2ccccc2)c(-c2ccccc2)[nH]1	-8.4%	1.2%	-21.8%	3.16µM*	-3.1%
O=C(NCc1ccc(Cl)cc1)c1ccc2c(c1)N(Cc1ccccc1F)C(=O)c1ccccc1S2=O (configuration not stated)	·	·	·	·	19.0%
